From the supplement of paper PMC11732987, “Enantioselective OTUD7B fragment discovery through chemoproteomics screening and high-throughput optimisation” (Communications Chemistry, 2025)

Key:
Assay in all cases: log2 ratio of Biotin-Ahx-Ub-VS probe labelling (fragment/DMSO); higher = less target engagement (more negative = stronger competition), active = hit call of the paper (q ≤ 0.05, log2 ratio ≤ -1)
Conditions in all cases: compound concentration: 200 uM; treatment time: 3 h
USP34 = USP34 (UniProt Q70CQ2)
Procedure, shortened: (§1)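 Labelling with Biotin-Ahx-Ub-VS (0.5 µM final, 1 h) followed a 3 h triplicate treatment of HEK293T lysate (495 µg per sample, Tris/CHAPS/IGEPAL buffer with protease inhibitors) with fragment at 200 µM or vehicle. Labelled DUBs were NeutrAvidin-enriched, digested with LysC and trypsin, and run by diaPASEF LC-MS/MS. The values, average log2 fragment/vehicle ratios by unpaired t-test, come from global-median-normalised Spectronaut label-free quantities. Proteins with ≥2 unique peptides were used.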

USP36 = target: T1, USP36 (UniProt Q9P275)
T1 sequence (whole entry): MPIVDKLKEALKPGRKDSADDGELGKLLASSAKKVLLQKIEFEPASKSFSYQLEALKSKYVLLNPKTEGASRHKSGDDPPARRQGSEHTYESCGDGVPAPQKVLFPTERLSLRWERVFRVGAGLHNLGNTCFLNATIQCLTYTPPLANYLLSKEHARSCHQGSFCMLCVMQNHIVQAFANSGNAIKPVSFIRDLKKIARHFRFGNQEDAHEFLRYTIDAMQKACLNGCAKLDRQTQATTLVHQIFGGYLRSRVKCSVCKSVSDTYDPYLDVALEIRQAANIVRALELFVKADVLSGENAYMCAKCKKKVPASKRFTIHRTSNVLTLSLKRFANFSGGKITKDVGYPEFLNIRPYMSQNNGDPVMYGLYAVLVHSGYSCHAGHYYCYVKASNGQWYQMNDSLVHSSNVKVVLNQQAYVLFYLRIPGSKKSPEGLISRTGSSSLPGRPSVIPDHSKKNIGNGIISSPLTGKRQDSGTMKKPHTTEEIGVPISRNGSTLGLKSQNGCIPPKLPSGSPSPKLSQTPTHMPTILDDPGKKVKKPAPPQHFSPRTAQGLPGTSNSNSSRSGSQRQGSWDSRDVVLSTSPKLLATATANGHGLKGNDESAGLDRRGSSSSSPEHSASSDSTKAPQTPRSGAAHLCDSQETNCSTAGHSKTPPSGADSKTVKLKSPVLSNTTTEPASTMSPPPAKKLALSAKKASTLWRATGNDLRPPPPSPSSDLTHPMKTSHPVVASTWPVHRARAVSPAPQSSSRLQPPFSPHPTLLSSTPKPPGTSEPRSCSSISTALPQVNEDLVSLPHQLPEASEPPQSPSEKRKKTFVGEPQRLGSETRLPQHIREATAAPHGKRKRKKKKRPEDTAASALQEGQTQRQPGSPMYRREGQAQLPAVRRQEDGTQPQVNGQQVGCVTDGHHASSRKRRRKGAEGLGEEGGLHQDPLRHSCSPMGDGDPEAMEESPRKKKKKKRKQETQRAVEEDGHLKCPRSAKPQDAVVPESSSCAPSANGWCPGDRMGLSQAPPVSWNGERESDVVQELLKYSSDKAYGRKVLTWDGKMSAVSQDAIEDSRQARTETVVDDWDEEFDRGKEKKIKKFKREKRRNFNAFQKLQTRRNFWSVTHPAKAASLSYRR
Procedure, shortened: as §1

USP38 = target: T2, USP38 (UniProt Q8NB14)
T2 sequence (whole entry): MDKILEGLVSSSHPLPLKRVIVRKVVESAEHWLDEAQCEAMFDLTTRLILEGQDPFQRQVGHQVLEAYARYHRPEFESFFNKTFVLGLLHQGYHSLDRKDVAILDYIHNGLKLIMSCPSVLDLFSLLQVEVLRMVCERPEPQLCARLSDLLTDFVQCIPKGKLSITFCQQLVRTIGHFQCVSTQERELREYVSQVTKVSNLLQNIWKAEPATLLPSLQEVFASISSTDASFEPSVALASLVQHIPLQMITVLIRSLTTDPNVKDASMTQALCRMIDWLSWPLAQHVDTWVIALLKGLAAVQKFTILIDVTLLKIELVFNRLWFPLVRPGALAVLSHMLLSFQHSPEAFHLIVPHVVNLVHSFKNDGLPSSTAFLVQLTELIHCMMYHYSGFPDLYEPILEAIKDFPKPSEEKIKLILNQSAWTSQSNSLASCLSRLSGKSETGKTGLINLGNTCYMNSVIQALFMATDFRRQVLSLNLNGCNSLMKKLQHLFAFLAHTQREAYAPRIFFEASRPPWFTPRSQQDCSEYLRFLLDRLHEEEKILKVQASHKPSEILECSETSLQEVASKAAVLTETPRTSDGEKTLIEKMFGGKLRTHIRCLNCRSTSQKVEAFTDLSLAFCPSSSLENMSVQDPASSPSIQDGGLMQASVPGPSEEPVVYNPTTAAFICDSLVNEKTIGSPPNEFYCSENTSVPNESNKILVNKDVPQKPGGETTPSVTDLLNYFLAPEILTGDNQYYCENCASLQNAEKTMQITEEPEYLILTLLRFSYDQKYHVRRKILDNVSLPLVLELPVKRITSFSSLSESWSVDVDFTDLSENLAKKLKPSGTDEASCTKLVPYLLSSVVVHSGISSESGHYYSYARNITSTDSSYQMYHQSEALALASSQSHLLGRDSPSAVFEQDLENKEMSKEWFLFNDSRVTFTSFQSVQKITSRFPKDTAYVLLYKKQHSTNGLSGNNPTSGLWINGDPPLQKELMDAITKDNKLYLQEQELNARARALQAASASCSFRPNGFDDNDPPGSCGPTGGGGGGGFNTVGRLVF
Procedure, shortened: as §1

USP39 = target: T3, USP39 (UniProt Q53GS9)
T3 sequence (whole entry): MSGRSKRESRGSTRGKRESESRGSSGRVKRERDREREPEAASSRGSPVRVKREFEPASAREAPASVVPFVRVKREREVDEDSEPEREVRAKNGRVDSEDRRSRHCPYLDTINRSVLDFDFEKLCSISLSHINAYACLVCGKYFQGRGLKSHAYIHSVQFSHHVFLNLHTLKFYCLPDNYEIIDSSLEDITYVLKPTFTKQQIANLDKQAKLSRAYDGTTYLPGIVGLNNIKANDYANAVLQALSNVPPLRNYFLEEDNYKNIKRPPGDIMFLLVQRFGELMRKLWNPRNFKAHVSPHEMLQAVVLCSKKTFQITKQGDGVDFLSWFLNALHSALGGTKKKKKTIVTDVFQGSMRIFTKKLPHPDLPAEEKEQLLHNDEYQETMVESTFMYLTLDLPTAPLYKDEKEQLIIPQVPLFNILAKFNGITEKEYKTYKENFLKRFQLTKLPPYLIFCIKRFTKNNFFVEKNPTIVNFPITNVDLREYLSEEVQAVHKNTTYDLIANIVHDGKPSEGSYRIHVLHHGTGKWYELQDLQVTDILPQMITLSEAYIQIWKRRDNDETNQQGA
Procedure, shortened: as §1

USP4 = target: T4, USP4 (UniProt Q13107)
T4 sequence (whole entry): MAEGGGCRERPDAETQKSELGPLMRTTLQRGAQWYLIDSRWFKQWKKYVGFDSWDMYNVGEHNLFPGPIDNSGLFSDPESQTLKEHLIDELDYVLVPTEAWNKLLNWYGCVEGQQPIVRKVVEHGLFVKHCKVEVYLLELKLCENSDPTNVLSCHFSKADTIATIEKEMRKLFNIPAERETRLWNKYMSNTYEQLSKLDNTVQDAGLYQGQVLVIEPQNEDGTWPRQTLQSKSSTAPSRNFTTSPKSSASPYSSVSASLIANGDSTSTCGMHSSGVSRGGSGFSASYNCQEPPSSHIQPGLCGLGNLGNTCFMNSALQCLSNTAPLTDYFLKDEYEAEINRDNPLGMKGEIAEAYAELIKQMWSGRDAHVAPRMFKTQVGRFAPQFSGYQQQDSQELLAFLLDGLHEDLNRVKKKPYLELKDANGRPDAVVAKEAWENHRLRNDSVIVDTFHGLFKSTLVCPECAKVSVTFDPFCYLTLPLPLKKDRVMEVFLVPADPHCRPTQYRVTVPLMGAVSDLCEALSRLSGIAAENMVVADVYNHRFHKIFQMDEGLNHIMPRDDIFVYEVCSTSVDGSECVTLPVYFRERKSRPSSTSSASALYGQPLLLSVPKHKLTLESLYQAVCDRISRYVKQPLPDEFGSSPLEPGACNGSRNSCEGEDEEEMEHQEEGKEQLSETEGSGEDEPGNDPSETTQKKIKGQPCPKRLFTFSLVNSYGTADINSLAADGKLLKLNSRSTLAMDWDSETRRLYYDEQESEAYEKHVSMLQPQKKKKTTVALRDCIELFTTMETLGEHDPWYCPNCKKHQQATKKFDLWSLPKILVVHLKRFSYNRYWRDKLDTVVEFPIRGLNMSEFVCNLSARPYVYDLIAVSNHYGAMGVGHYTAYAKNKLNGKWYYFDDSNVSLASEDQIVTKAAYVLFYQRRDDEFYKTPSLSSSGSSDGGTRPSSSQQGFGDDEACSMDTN
Procedure, shortened: as §1

Measured: log2 ratio of Biotin-Ahx-Ub-VS probe labelling

Sequence of USP34 (Q70CQ2 whole entry, the tested form may be a part): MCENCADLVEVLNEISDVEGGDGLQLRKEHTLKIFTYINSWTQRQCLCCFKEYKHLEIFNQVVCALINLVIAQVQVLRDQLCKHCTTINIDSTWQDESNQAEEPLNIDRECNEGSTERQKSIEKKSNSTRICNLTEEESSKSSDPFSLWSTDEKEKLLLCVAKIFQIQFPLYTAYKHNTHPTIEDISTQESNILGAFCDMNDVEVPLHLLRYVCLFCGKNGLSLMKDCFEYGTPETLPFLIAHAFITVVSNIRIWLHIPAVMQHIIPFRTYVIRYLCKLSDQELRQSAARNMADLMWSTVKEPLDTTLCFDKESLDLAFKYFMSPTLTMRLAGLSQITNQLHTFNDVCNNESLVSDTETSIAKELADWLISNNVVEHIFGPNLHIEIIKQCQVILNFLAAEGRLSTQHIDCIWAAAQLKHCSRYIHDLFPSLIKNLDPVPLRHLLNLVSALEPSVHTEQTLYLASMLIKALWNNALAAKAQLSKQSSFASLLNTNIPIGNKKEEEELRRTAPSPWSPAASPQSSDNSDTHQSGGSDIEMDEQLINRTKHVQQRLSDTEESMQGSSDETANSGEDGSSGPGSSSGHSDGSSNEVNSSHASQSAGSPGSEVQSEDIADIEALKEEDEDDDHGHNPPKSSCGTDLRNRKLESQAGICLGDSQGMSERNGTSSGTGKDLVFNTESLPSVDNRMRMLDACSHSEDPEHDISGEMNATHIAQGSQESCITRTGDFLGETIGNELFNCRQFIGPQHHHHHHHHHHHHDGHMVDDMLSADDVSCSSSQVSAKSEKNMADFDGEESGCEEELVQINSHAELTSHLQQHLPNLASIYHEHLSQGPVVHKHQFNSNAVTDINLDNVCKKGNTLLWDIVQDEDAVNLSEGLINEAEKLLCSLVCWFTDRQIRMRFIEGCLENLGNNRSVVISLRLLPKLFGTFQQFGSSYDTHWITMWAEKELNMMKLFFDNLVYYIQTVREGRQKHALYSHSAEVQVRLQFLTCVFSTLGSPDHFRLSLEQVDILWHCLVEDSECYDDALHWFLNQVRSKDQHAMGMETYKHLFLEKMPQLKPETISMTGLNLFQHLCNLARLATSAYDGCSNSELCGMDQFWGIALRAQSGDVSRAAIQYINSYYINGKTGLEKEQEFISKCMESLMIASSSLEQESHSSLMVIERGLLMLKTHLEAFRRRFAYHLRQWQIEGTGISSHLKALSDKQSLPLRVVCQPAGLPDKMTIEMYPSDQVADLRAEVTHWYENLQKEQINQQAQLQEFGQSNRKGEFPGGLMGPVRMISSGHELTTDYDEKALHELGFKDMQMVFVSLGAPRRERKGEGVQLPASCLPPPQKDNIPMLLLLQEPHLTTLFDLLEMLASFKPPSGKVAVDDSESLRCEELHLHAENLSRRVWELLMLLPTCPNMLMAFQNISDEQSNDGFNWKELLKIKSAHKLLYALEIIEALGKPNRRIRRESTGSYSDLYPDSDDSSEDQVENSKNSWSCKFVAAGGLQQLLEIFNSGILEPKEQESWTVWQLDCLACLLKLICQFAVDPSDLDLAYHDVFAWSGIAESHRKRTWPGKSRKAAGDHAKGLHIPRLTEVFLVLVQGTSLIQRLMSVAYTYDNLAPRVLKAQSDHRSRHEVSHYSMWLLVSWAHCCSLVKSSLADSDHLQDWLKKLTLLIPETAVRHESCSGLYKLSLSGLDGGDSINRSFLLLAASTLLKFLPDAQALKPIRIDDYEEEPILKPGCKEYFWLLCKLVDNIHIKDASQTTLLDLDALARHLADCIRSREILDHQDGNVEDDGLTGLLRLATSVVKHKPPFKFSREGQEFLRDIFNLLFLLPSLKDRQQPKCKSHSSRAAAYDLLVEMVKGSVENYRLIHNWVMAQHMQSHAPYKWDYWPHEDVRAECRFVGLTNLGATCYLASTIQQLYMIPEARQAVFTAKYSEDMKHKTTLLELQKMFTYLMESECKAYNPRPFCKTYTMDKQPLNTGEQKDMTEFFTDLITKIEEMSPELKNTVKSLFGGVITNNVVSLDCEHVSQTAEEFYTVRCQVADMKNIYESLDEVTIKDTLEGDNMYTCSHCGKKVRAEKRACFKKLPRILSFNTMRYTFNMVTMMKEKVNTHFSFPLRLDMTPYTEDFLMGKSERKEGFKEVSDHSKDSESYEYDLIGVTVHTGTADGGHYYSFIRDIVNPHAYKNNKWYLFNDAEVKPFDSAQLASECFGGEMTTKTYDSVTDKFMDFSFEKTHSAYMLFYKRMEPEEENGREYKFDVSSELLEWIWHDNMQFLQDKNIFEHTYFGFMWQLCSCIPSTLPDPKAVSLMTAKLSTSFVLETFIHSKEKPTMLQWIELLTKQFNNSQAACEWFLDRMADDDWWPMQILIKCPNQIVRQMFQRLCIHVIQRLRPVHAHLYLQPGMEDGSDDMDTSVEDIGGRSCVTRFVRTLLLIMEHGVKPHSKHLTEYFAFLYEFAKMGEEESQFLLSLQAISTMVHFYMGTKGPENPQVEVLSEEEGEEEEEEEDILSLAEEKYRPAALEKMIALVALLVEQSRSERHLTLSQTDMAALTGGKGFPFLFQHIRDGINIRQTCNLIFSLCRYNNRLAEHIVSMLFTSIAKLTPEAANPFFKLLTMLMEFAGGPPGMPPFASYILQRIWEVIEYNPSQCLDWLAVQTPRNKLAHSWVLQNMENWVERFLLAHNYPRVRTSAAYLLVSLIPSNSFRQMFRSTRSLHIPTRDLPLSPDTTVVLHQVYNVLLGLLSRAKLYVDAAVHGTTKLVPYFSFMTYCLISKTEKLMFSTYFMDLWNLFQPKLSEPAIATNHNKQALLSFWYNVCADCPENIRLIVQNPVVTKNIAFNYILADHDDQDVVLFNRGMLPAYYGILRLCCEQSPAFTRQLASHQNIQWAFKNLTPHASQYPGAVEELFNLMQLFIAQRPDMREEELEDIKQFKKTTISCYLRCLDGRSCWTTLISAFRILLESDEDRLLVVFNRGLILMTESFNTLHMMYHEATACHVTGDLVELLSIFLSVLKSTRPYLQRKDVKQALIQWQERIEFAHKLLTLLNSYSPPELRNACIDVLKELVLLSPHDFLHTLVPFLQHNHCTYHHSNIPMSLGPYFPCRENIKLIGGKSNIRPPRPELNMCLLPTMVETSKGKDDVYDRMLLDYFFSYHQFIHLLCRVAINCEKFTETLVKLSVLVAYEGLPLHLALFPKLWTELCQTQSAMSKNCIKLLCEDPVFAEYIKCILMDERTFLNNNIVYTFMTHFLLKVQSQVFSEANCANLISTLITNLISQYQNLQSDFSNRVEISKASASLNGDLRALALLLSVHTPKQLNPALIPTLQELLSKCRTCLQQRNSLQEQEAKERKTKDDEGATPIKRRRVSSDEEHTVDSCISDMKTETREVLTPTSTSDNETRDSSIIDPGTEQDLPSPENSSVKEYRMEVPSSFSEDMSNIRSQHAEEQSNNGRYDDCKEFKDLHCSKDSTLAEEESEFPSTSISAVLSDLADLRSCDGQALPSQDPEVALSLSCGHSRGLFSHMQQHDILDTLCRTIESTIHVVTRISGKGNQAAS

Cl.O=C(CCl)N1CCC(Cc2nccs2)C1 (stereo not given)
inactive: USP34 0.132 | USP36 -0.0197 | USP38 0.0569 | USP39 0.0712 | USP4 -0.165
